Source: PubChem (Broad Institute)
Only a selection was taken, and hits are over-represented in it overall.
Tgondii IFNg: blocks Toxoplasma gondii growth in the presence of IFN-gamma; activity change, negative = inhibition, % (concentration not given with the values); Toxoplasma gondii growth in IFN-gamma-treated host cells; active compounds read low; AID 1259416; actives 3.8% (n = 69,000); in the data active = activity change below about -70%, passing the limit was not always enough;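 note: host cells are HeLa cells infected with Toxoplasma gondii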
Numbers without * were called inactive; i = inactive; ! = a repeat was not active.

SMILES	Tgondii IFNg
Cc1ncnc2c1CCN(C(=O)N1CCOCC1)CC2	-1.7
CCn1c(=O)c(C(=O)Nc2ccc3c(c2)OCO3)c(O)c2ccccc21	55.9
CC(=O)NCc1cnc(C2CCCN2CC(=O)Nc2nccs2)cc1C(F)(F)F (stereo not given)	-11.9
c1nc2c(c(N3CCC(N4CCCCC4)CC3)n1)CCC2	72.4
COc1ccc(N2C(=O)CSC2=S)cc1	17.0
Oc1ccccc1CN1CCC(c2[nH]ncc2-c2cccc(C(F)(F)F)c2)CC1	-49.9
O=C(Nc1ccccc1)OCC(CN1CCCCC1)OC(=O)Nc1ccccc1 (stereo not given)	-4.3
CC(C)(C)c1ccc2c(c1)OCCOCCOCCOCCO2	-21.0
Cc1ccc(Nc2ncnc3c2CCN(C(=O)C(C)C)CC3)cc1	10.5
COc1ccc(NC(=O)c2cncc(NS(=O)(=O)c3ccc(Br)cc3)c2)cc1	23.8
C=CCOc1ccc2c(=O)cc(C(=O)OCC)oc2c1CCC	-2.8
CCCCC(=O)Nc1ccc(NC(=O)CS(C)(=O)=O)cc1C	7.2
Cc1nc(-c2ccc(F)cc2)sc1CCNS(=O)(=O)c1ccccc1Cl	48.1
Cc1[nH]n(C(N)=S)c(=O)c1N=Nc1cc(-c2ccc(Br)cc2)[nH]n1	177.7
Cc1nc(-c2ccc(F)cc2)sc1CCNC(=O)c1ccc(Cl)cc1	-57.6
O=C(N1CCC(n2cnc3cccnc32)CC1)N1c2ccccc2Sc2ccccc21	-11.3
COc1nc2c(c(C)nn2-c2ccccc2)c(C)c1CCC(=O)NCCc1c[nH]c2ccccc12	12.6
Cn1nnc(-c2ccc(C(=O)Nc3ccccc3OCCn3cccn3)cc2)n1	-12.7
CC(C)n1cnc2c1C(C(=O)Cc1ccncc1)N(C(=O)c1cccnc1)CC2 (stereo not given)	-8.6
O=C(c1ccco1)N1CCCN(Cc2nc(-c3cccc(Cl)c3)no2)CC1	4.7
CCN1c2cc(C)ccc2-n2cccc2C12CCN(S(=O)(=O)c1cc(Cl)ccc1OC)CC2	-105.8*
Cc1cc(CN2CC3C[C@@H](O)CN3C[C@@H]2C)c(C)n1-c1ccc2c(c1)OCO2 (stereo not given in full)	1.8
CS(=O)(=O)CC(=O)N1C[C@H]2COC[C@@]2(COc2cccnc2)C1	-15.3
COc1cc2ncnc(Nc3ccc(Cl)cc3F)c2cc1OC	-82.3*
COc1cc2c(Nc3ccc(NC(=O)c4ccccc4)cc3)ncnc2cc1OCCCN1CCOCC1	-76.0*!
SMILES	Tgondii IFNg
CCc1c(C)c2ccc(OCC(=O)OC(C)C)c(C)c2oc1=O	37.4
CC(C)(C)c1ccc(C(=O)N2CCOCC2)s1	114.7
O=C(Cn1ncc2c(N3CCCCC3)ncnc21)NCc1ccccc1	-91.8*
CCCC(=O)Nc1ccc(-c2nc(Cn3cccn3)c(C)o2)cc1	12.8
N[C@@H]1CCCCN(c2c(F)cc3c(=O)c(C(=O)O)cn(C4CC4)c3c2Cl)C1	-9.5
O=C(NCCc1csc(-c2ccc(Cl)cc2)n1)c1ccccc1	-40.5
CC(=O)NCCC1CCCCN1C(=O)Nc1ccccc1-c1ccccc1 (stereo not given)	11.0
COc1ccc(Cc2nnc3sc(Cc4ccccc4)nn23)cc1	30.3
Cc1ccc(S(=O)(=O)NCCc2csc(-c3ccc(F)cc3)n2)s1	-101.9*
CCOCC1CN(CC2CC2)Cc2cnn(C)c21 (stereo not given)	91.3
Cc1ccc(CN2CCC(N(C)C)CC2C(=O)O)o1 (stereo not given)	111.0
COc1cc(OC)cc(C(=O)Nc2ccc(-c3nc(-c4ccc(C)cc4C)co3)cc2)c1	-49.2
Cc1ccc(S(=O)(=O)NCc2nc(-c3cccc(Cl)c3)oc2C)cc1C	-24.5
O=S(=O)(Cc1cc(Cl)sc1Cl)c1ccc(Cl)cc1	-101.0*
CN(C)c1ncnc2c1CCN(C(=O)NC1CCCC1)CC2	210.9
COc1ccc(-c2cn3cc(C)ccc3n2)cc1	317.0
O=C(Cn1ncc2c(N3CCN(c4ccccn4)CC3)ncnc21)NCc1ccccc1	-105.2*
Cc1cnn(Cc2nc(-c3ccc(NC(=O)c4ccc(C)c(F)c4)cc3)oc2C)c1	-13.4
COC(=O)c1sccc1S(=O)(=O)Nc1ccc(Nc2ccccc2)cc1OC	-1.3
COc1ccc(-c2nc3c(s2)CN(S(=O)(=O)c2cc(C)cc(C)c2)CC3)cc1	-116.1*
CN(Cc1cccc(Cl)c1)c1nc(-c2cccnc2)nc2c1cnn2C	-82.4*
Cc1cc(C)c(NC(=O)C(=O)NCCc2sc(-c3ccc(F)cc3)nc2C)c(C)c1	-48.6
Cc1nnsc1-c1noc(CS(=O)(=O)c2ccc(Cl)cc2)n1	40.2
Cc1nc(-c2cccc(F)c2)sc1CCNC(=O)c1ccc(Br)cc1	-50.1
CN(C)CCCn1c(SCC(=O)N2CCCC2)nnc1-c1ccncc1	14.9
SMILES	Tgondii IFNg
CC(=O)Nc1nc2c(C)cc(C)cc2s1	92.8
O=c1c2ccccc2cnn1Cc1nc2c3ccccc3ncn2n1	18.6
CCCS(=O)(=O)N1CCC2(CC1)CN(Cc1ccccc1)C2=O	4.3
Cc1cc(C)n(Cc2nc(-c3ccc(NC(=O)c4cc(F)ccc4F)cc3)oc2C)n1	-81.0*
CN(C)CCN1C2(CCN(C(=O)NC3CCCC3)C2)c2ccccc2S1(=O)=O (stereo not given)	-15.8
COc1ccc(CN(CCN(C)C)c2ccccn2)cc1	0.4
NC(=O)c1csc(-c2ccc(F)cc2F)n1	-107.4*
COc1ccc(S(=O)(=O)Nc2ccccc2C(=O)N2CCCC2)cc1	-6.1
CC(C)Cc1ccc(S(=O)(=O)N2CCC[C@@H]2C(=O)NCCc2csc(-c3ccccc3)n2)cc1	-57.3
CC1=Nc2ccc(-c3ccccc3)cc2C1(C)C	-98.9*
COc1ccc(-c2nc(-c3ccc(O)cc3)[nH]c2-c2ccc(OC)cc2)cc1	7.6
CCc1nc(CN2CCCC(CNC(=O)NC(C)(C)C)C2)c(C)[nH]1 (stereo not given)	12.8
CC(C)(C)OC(=O)Nc1cc(-c2cn[nH]c2C2CCCN(C(=O)OC(C)(C)C)C2)ccn1 (stereo not given)	-102.3*
Cc1ccc(CNC(=O)c2nc(Nc3cccc(C)c3)c3ccccc3n2)cc1	-79.3*
CCOCC1COCCC12CCN(C(=O)CCc1ccccc1)CC2 (stereo not given)	-0.5
O=C(CN1CCN(c2ccccc2)CC1)NN1CC(=O)N(c2cccc(Cl)c2)CC1=O	-18.8
Cn1nc(CNc2ncccn2)c2c1CN(C(=O)c1ccccc1F)CC2	-105.5*
Cc1ncnc2c1CCN(S(=O)(=O)c1cn(C)cn1)CC2	325.7
CCOc1ccc(CNC(=O)c2nc(Nc3cccc(C)c3)c3ccccc3n2)cc1	-94.1*
CCc1ccccc1NC(=O)NCC(c1cccnc1)c1c[nH]c2ccccc12 (stereo not given)	52.7
Cc1cc(C(=O)N2CCC3(CC2)NC(=O)CC3c2cccnc2)c(C)o1 (stereo not given)	10.2
Cc1ccc2nc(C3CCCCN3C(=O)c3ccncc3)[nH]c2c1 (stereo not given)	-41.7
Cc1cc(C)cc(S(=O)(=O)N2CCC3(CC2)Nc2ccc(Cl)cc2-n2cccc23)c1	-0.7
Cc1sc(NC(=O)CSc2nncn2C)c(C#N)c1C	5.9
